# Source: PubChem BioAssay AID1159580 (chemical genetic matrix, 2015)
# About 2,000 (36%) of roughly 5,500 compounds were called active. About 18% were inconclusive and are not listed. The list shows a part of the results. Values without a mark were called inactive. Rule as the data show it: active = normalized growth mostly below about 0.91 (no sharp cut-off); inconclusive = no clear call, values can overlap the other calls; inactive = mostly above about 0.92.
# Assay: chemical genetic growth profiling, strain panel (AID 1159580);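 also: tested at 20 µM; growth read once vehicle control cultures reached saturation at 30 °C; 1 = growth at the plate median or of vehicle wells; lower values mean less growth of the strain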
# Settings: growth OD
smiles,measurement,setting,value
C[C@@H]1CC[C@@]2(OC1)OC1C(O)C3C4CC[C@H]5C[C@H](O[C@@H]6O[C@H](CO)[C@H](O[C@@H]7O[C@H](CO)[C@@H](O)[C@H](O[C@@H]8OC[C@@H](O)[C@H](O)[C@H]8O)[C@H]7O[C@@H]7O[C@H](CO)[C@H](O)[C@H](O[C@@H]8O[C@H](CO)[C@@H](O)[C@H](O)[C@H]8O)[C@H]7O)[C@H](O)[C@H]6O)[C@H](O)C[C@]5(C)C4CC[C@]3(C)C1[C@@H]2C (stereo partly specified),normalized growth,"S. cerevisiae deletion strains, locus YJR043C, strain POL32, stronger effect = lower value",0.0654 (active)
same,normalized growth,"S. cerevisiae deletion strains, locus YJR066W, strain TOR1, stronger effect = lower value",-0.00057 (active)
same,normalized growth,"S. cerevisiae deletion strains, locus YKL009W, strain mrt4, stronger effect = lower value",0.0811 (active)
same,normalized growth,"S. cerevisiae deletion strains, locus YKL068W, stronger effect = lower value",0.0538 (active)
same,normalized growth,"S. cerevisiae deletion strains, locus YKL085W, strain MDH1 (second series), stronger effect = lower value",0.0597 (active)
same,normalized growth,"S. cerevisiae deletion strains, locus YKL085W, strain MDH1, stronger effect = lower value",0.0597 (active)
same,normalized growth,"S. cerevisiae deletion strains, locus YKL160W, strain elf1, stronger effect = lower value",1.01
same,normalized growth,"S. cerevisiae deletion strains, locus YKR001C, strain vps1, stronger effect = lower value",0.0628 (active)
same,normalized growth,"S. cerevisiae deletion strains, locus YKR026C, strain gcn3, stronger effect = lower value",1.03
same,normalized growth,"S. cerevisiae deletion strains, locus YKR091W, strain srl3, stronger effect = lower value",1.02
same,normalized growth,"S. cerevisiae deletion strains, locus YLL001W, strain dnm1, stronger effect = lower value",0.962
same,normalized growth,"S. cerevisiae deletion strains, locus YLL026W, stronger effect = lower value",1.01
same,normalized growth,"S. cerevisiae deletion strains, locus YLL041C, strain sdh2, stronger effect = lower value",1.02
same,normalized growth,"S. cerevisiae deletion strains, locus YLR027C, strain aat2, stronger effect = lower value",1.01
same,normalized growth,"S. cerevisiae deletion strains, locus YLR039C, strain RIC1, stronger effect = lower value",0.0908 (active)
same,normalized growth,"S. cerevisiae deletion strains, locus YLR058C, strain SHM2, stronger effect = lower value",0.0509 (active)
same,normalized growth,"S. cerevisiae deletion strains, locus YLR102C, strain apc9, stronger effect = lower value",0.0549 (active)
same,normalized growth,"S. cerevisiae deletion strains, locus YLR113W, strain HOG1, stronger effect = lower value",0.124 (active)
same,normalized growth,"S. cerevisiae deletion strains, locus YLR221C, strain rsa3, stronger effect = lower value",0.926
same,normalized growth,"S. cerevisiae deletion strains, locus YLR258W, strain gsy2, stronger effect = lower value",1.02
same,normalized growth,"S. cerevisiae deletion strains, locus YLR262C, strain YPT6 (second series), stronger effect = lower value",0.598 (active)
same,normalized growth,"S. cerevisiae deletion strains, locus YLR262C, strain YPT6, stronger effect = lower value",0.112 (active)
same,normalized growth,"S. cerevisiae deletion strains, locus YLR268W, strain sec22, stronger effect = lower value",0.0616 (active)
same,normalized growth,"S. cerevisiae deletion strains, locus YLR320W, strain mms22, stronger effect = lower value",0.985
same,normalized growth,"S. cerevisiae deletion strains, locus YLR342W, strain FKS1, stronger effect = lower value",0.991
same,normalized growth,"S. cerevisiae deletion strains, locus YLR357W, strain rsc2, stronger effect = lower value",0.875
same,normalized growth,"S. cerevisiae deletion strains, locus YLR370C, strain arc18, stronger effect = lower value",1.02
same,normalized growth,"S. cerevisiae deletion strains, locus YLR371W, strain rom2, stronger effect = lower value",0.0571 (active)
same,normalized growth,"S. cerevisiae deletion strains, locus YLR384C, strain iki3, stronger effect = lower value",1.04
same,normalized growth,"S. cerevisiae deletion strains, locus YLR418C, strain cdc73, stronger effect = lower value",0.0973 (active)
same,normalized growth,"S. cerevisiae deletion strains, locus YML016C, strain PPZ1, stronger effect = lower value",0.0492 (active)
same,normalized growth,"S. cerevisiae deletion strains, locus YML032C, strain rad52, stronger effect = lower value",0.0633 (active)
same,normalized growth,"S. cerevisiae deletion strains, locus YML120C, strain ndi1, stronger effect = lower value",0.925
same,normalized growth,"S. cerevisiae deletion strains, locus YML124C, strain tub3, stronger effect = lower value",0.0557 (active)
same,normalized growth,"S. cerevisiae deletion strains, locus YMR058W, strain fet3, stronger effect = lower value",1.01
same,normalized growth,"S. cerevisiae deletion strains, locus YMR078C, strain ctf18, stronger effect = lower value",0.064 (active)
same,normalized growth,"S. cerevisiae deletion strains, locus YMR125W, strain sto1, stronger effect = lower value",1.03
same,normalized growth,"S. cerevisiae deletion strains, locus YMR129W, stronger effect = lower value",1.03
same,normalized growth,"S. cerevisiae deletion strains, locus YMR205C, strain PFK2, stronger effect = lower value",0.977
same,normalized growth,"S. cerevisiae deletion strains, locus YMR223W, strain ubp8, stronger effect = lower value",0.0562 (active)
same,normalized growth,"S. cerevisiae deletion strains, locus YMR263W, strain SAP30, stronger effect = lower value",0.055 (active)
same,normalized growth,"S. cerevisiae deletion strains, locus YMR307W, strain GAS1, stronger effect = lower value",0.13 (active)
same,normalized growth,"S. cerevisiae deletion strains, locus YNL067W, strain RPL9B, stronger effect = lower value",0.0474 (active)
same,normalized growth,"S. cerevisiae deletion strains, locus YNL071W, strain lat1, stronger effect = lower value",1.03
same,normalized growth,"S. cerevisiae deletion strains, locus YNL153C, strain GIM3, stronger effect = lower value",0.0551 (active)
same,normalized growth,"S. cerevisiae deletion strains, locus YNL183C, strain NPR1, stronger effect = lower value",-0.00129 (active)
same,normalized growth,"S. cerevisiae deletion strains, locus YNL209W, strain ssb2, stronger effect = lower value",1.03
same,normalized growth,"S. cerevisiae deletion strains, locus YNL233W, strain BNI4, stronger effect = lower value",0.0568 (active)
same,normalized growth,"S. cerevisiae deletion strains, locus YNL248C, strain rpa49, stronger effect = lower value",1.02
same,normalized growth,"S. cerevisiae deletion strains, locus YNL250W, strain rad50, stronger effect = lower value",0.0602 (active)
same,normalized growth,"S. cerevisiae deletion strains, locus YNL271C, strain bni1, stronger effect = lower value",0.0573 (active)
same,normalized growth,"S. cerevisiae deletion strains, locus YNL298W, strain CLA4, stronger effect = lower value",0.0588 (active)
same,normalized growth,"S. cerevisiae deletion strains, locus YNL307C, strain MCK1, stronger effect = lower value",0.063 (active)
same,normalized growth,"S. cerevisiae deletion strains, locus YNL322C, strain KRE1 (second series), stronger effect = lower value",1.04
same,normalized growth,"S. cerevisiae deletion strains, locus YNR049C, strain mso1, stronger effect = lower value",1.03
same,normalized growth,"S. cerevisiae deletion strains, locus YNR052C, strain pop2, stronger effect = lower value",0.0596 (active)
same,normalized growth,"S. cerevisiae deletion strains, locus YOL006C, strain TOP1, stronger effect = lower value",0.131 (active)
same,normalized growth,"S. cerevisiae deletion strains, locus YOL012C, strain htz1",0.172 (active)
same,normalized growth,"S. cerevisiae deletion strains, locus YOL147C, strain pex11, stronger effect = lower value",0.0607 (active)
same,normalized growth,"S. cerevisiae deletion strains, locus YOR001W, strain rrp6, stronger effect = lower value",0.939
same,normalized growth,"S. cerevisiae deletion strains, locus YOR061W, strain CKA2, stronger effect = lower value",0.0464 (active)
same,normalized growth,"S. cerevisiae deletion strains, locus YOR069W, strain VPS5, stronger effect = lower value",0.05 (active)
same,normalized growth,"S. cerevisiae deletion strains, locus YOR070C, strain gyp1, stronger effect = lower value",1.02
same,normalized growth,"S. cerevisiae deletion strains, locus YOR080W, strain dia2, stronger effect = lower value",1.04
same,normalized growth,"S. cerevisiae deletion strains, locus YOR083W, strain WHI5, stronger effect = lower value",0.974
same,normalized growth,"S. cerevisiae deletion strains, locus YOR106W, strain vam3, stronger effect = lower value",0.919
same,normalized growth,"S. cerevisiae deletion strains, locus YOR136W, strain idh2, stronger effect = lower value",0.0668 (active)
same,normalized growth,"S. cerevisiae deletion strains, locus YOR144C, strain elg1, stronger effect = lower value",0.0588 (active)
same,normalized growth,"S. cerevisiae deletion strains, locus YOR184W, strain ser1, stronger effect = lower value",0.0693 (active)
same,normalized growth,"S. cerevisiae deletion strains, locus YOR231W, strain MKK1, stronger effect = lower value",0.0965 (active)
same,normalized growth,"S. cerevisiae deletion strains, locus YOR265W, strain rbl2, stronger effect = lower value",1.04
same,normalized growth,"S. cerevisiae deletion strains, locus YOR270C, strain vph1, stronger effect = lower value",0.99
same,normalized growth,"S. cerevisiae deletion strains, locus YOR290C, strain snf2, stronger effect = lower value",0.964
same,normalized growth,"S. cerevisiae deletion strains, locus YOR316C, strain cot1, stronger effect = lower value",0.0539 (active)
same,normalized growth,"S. cerevisiae deletion strains, locus YPL051W, strain arl3, stronger effect = lower value",0.95
same,normalized growth,"S. cerevisiae deletion strains, locus YPL078C, strain atp4, stronger effect = lower value",0.968
same,normalized growth,"S. cerevisiae deletion strains, locus YPL106C, strain sse1, stronger effect = lower value",0.671 (active)
same,normalized growth,"S. cerevisiae deletion strains, locus YPL240C, strain hsp82, stronger effect = lower value",1
same,normalized growth,"S. cerevisiae deletion strains, locus YPL241C, strain CIN2, stronger effect = lower value",0.0482 (active)
same,normalized growth,"S. cerevisiae deletion strains, locus YPL256C, strain CLN2, stronger effect = lower value",0.109 (active)
same,normalized growth,"S. cerevisiae deletion strains, locus YPR119W, strain clb2, stronger effect = lower value",0.0604 (active)
same,normalized growth,"S. cerevisiae deletion strains, locus YPR141C, strain kar3, stronger effect = lower value",0.0605 (active)
same,normalized growth,"S. cerevisiae deletion strains, locus YPR163C, strain tif3, stronger effect = lower value",0.0646 (active)
same,normalized growth,"S. cerevisiae deletion strains, locus YPR167C, strain met16, stronger effect = lower value",0.0578 (active)
same,normalized growth,"S. cerevisiae deletion strains, strain wtn01, stronger effect = lower value",0.0611 (active)
same,normalized growth,"S. cerevisiae strains, strain wild type, stronger effect = lower value",0.0496 (active)
